# Shown is part of a subset that was picked to be rich in the strongest signals.
# B1: Si Bti9 1b-HA (Solanum lycopersicum) (protein)
# chain: MFESRPRSVLSLGVFVILVYLSSVPLPVNSQCNRGCDLALASFYVWRGSNLTLISEMFSTSIADIVSYNNRDNIPNQDSVIAGTRINIPFRCDCLNDGEVLGHAFPYRVKSGDTYDLVARNYSDLTTAQWMMKFNSYPENNIPNTVNLSVVVNCSCGNSDVSKDFGLFVTYPVRAEDNLTSVASAANVSEDIIRRYNPAAVSILDIGQGIIYIPGRDRNGNFPPLPTSTDGLSGGAKAPLFFNPAFLYKVVELKLAGRSRTSGYPYDVPDYAGYPYDVPDYALEVLFQ
# Experiments:
# Test in all cases: glycan array binding signal (z-score within array); higher = stronger binding
# Details in all cases: glycan notation: IUPAC condensed, linker removed
# Fuc(a1-2)Gal = biological target: Fuc(a1-2)Gal
# Method in brief: (§1)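 The Consortium for Functional Glycomics database supplied 3228 glycan arrays, of which those lacking an available protein sequence were dropped. The binding signal, a within-array Z-score, was averaged across arrays of the same protein sequence and across linkers. Negative scores can be read as non-binding.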
# [1] = biological target: Fuc(a1-2)Gal(b1-3)GalNAc(a1-3)[Fuc(a1-2)]Gal(b1-4)GlcNAc
# Method in brief: as §1
# [2] = biological target: Fuc(a1-2)Gal(b1-4)GlcNAc6S
# Method in brief: as §1
# [3] = biological target: Fuc(a1-2)Gal3S(b1-4)GlcNAc
# Method in brief: as §1
# Fuc(a1-2)Gal6S(b1-4)Glc = biological target: Fuc(a1-2)Gal6S(b1-4)Glc
# Method in brief: as §1
# [4] = biological target: Fuc(a1-2)[Gal(a1-3)]Gal(b1-3)GlcNAc(b1-2)Man(a1-3)[Fuc(a1-2)[Gal(a1-3)]Gal(b1-3)GlcNAc(b1-2)Man(a1-6)]Man(b1-4)GlcNAc(b1-4)[Fuc(a1-6)]GlcNAc
# Method in brief: as §1
# [5] = biological target: Fuc(a1-2)[GalNAc(a1-3)]Gal
# Method in brief: as §1
# [6] = biological target: Fuc(a1-2)[GalNAc(a1-3)]Gal(b1-3)GlcNAc
# Method in brief: as §1
# [7] = biological target: Fuc(a1-2)[GalNAc(b1-3)]Gal
# Method in brief: as §1
# Gal(a1-3)Gal(b1-3)GlcNAc = biological target: Gal(a1-3)Gal(b1-3)GlcNAc
# Method in brief: as §1
# [8] = biological target: Gal(a1-3)Gal(b1-3)GlcNAc(b1-3)GalNAc
# Method in brief: as §1
# [9] = biological target: Gal(a1-3)Gal(b1-4)GlcNAc(b1-3)GalNAc
# Method in brief: as §1
# [10] = biological target: Gal(a1-4)Gal(b1-4)GlcNAc(b1-3)Gal(b1-4)Glc
# Method in brief: as §1
# [11] = biological target: Gal(b1-3)GlcNAc(a1-3)Gal(b1-4)GlcNAc
# Method in brief: as §1
# [12] = biological target: Gal(b1-3)GlcNAc(b1-2)Man(a1-3)[Gal(b1-3)GlcNAc(b1-2)Man(a1-6)]Man(b1-4)GlcNAc(b1-4)GlcNAc
# Method in brief: as §1
# [13] = biological target: Gal(b1-3)GlcNAc(b1-2)Man(a1-3)[Gal(b1-3)GlcNAc(b1-2)Man(a1-6)]Man(b1-4)GlcNAc(b1-4)[Fuc(a1-6)]GlcNAc
# Method in brief: as §1
# [14] = biological target: Gal(b1-3)GlcNAc(b1-2)Man(a1-3)[GlcNAc(b1-4)][Gal(b1-3)GlcNAc(b1-2)Man(a1-6)]Man(b1-4)GlcNAc(b1-4)GlcNAc
# Method in brief: as §1
# [15] = biological target: Gal(b1-3)GlcNAc(b1-2)[Gal(b1-3)GlcNAc(b1-6)]Man(a1-6)[Gal(b1-3)GlcNAc(b1-2)Man(a1-3)]Man(b1-4)GlcNAc(b1-4)GlcNAc
# Method in brief: as §1
# [16] = biological target: Gal(b1-3)GlcNAc(b1-6)[Gal(b1-3)]GalNAc
# Method in brief: as §1
# [17] = biological target: Gal(b1-4)GlcNAc(b1-2)[Gal(b1-4)GlcNAc(b1-4)]Man(a1-3)[Gal(b1-4)GlcNAc(b1-2)Man(a1-6)]Man(b1-4)GlcNAc(b1-4)GlcNAc
# Method in brief: as §1
# [18] = biological target: Gal(b1-4)GlcNAc(b1-2)[Gal(b1-4)GlcNAc(b1-6)]Man(a1-6)[GlcNAc(b1-4)][Gal(b1-4)GlcNAc(b1-2)Man(a1-3)]Man(b1-4)GlcNAc(b1-4)GlcNAc
# Method in brief: as §1
# [19] = biological target: Gal(b1-4)GlcNAc(b1-3)Gal(b1-4)GlcNAc
# Method in brief: as §1
# [20] = biological target: Gal(b1-4)GlcNAc(b1-3)Gal(b1-4)GlcNAc(b1-2)Man(a1-3)[Gal(b1-4)GlcNAc(b1-3)Gal(b1-4)GlcNAc(b1-2)Man(a1-6)]Man(b1-4)GlcNAc(b1-4)GlcNAc
# Method in brief: as §1
# [21] = biological target: Gal(b1-4)GlcNAc(b1-3)Gal(b1-4)GlcNAc(b1-2)[Gal(b1-4)GlcNAc(b1-3)Gal(b1-4)GlcNAc(b1-6)]Man(a1-6)[Gal(b1-4)GlcNAc(b1-3)Gal(b1-4)GlcNAc(b1-2)Man(a1-3)]Man(b1-4)GlcNAc(b1-4)GlcNAc
# Method in brief: as §1
# [22] = biological target: Gal(b1-4)GlcNAc(b1-3)Gal(b1-4)GlcNAc(b1-3)Gal(b1-4)GlcNAc(b1-2)Man(a1-3)[Gal(b1-4)GlcNAc(b1-3)Gal(b1-4)GlcNAc(b1-3)Gal(b1-4)GlcNAc(b1-2)Man(a1-6)]Man(b1-4)GlcNAc(b1-4)[Fuc(a1-6)]GlcNAc
# Method in brief: as §1
# [23] = biological target: Gal3S(b1-3)[Fuc(a1-4)]GlcNAc
# Method in brief: as §1
# Gal3S(b1-4)Glc = biological target: Gal3S(b1-4)Glc
# Method in brief: as §1
# GalNAc(b1-4)GlcNAc6S = biological target: GalNAc(b1-4)GlcNAc6S
# Method in brief: as §1
# [24] = biological target: GlcA3S(b1-3)Gal(b1-4)GlcNAc(b1-3)Gal(b1-4)Glc
# Method in brief: as §1
# [25] = biological target: GlcNAc(a1-4)Gal(b1-4)GlcNAc(b1-3)Gal(b1-4)GlcNAc(b1-3)Gal(b1-4)GlcNAc
# Method in brief: as §1
# [26] = biological target: GlcNAc(b1-3)Gal(b1-3)GalNAc
# Method in brief: as §1
# [27] = biological target: GlcNAc(b1-3)Gal(b1-4)GlcNAc(b1-3)Gal(b1-4)GlcNAc(b1-2)Man(a1-3)[GlcNAc(b1-3)Gal(b1-4)GlcNAc(b1-3)Gal(b1-4)GlcNAc(b1-2)Man(a1-6)]Man(b1-4)GlcNAc(b1-4)GlcNAc
# Method in brief: as §1
# [28] = biological target: GlcNAc(b1-3)Gal(b1-4)GlcNAc(b1-3)Gal(b1-4)GlcNAc(b1-3)Gal(b1-4)GlcNAc(b1-2)Man(a1-3)[GlcNAc(b1-3)Gal(b1-4)GlcNAc(b1-3)Gal(b1-4)GlcNAc(b1-3)Gal(b1-4)GlcNAc(b1-2)Man(a1-6)]Man(b1-4)GlcNAc(b1-4)[Fuc(a1-6)]GlcNAc
# Method in brief: as §1
# [29] = biological target: GlcNAc(b1-6)Gal(b1-4)GlcNAc
# Method in brief: as §1
# Kdn(a2-3)Gal(b1-4)Glc = biological target: Kdn(a2-3)Gal(b1-4)Glc
# Method in brief: as §1
# [30] = biological target: Man(a1-2)Man(a1-3)[Man(a1-2)Man(a1-6)]Man
# Method in brief: as §1
# [31] = biological target: Man(a1-2)Man(a1-3)[Man(a1-2)Man(a1-6)]Man(a1-6)[Man(a1-2)Man(a1-2)Man(a1-3)]Man
# Method in brief: as §1
# [32] = biological target: Man(a1-2)Man(a1-6)[Man(a1-3)]Man(a1-6)[Man(a1-2)Man(a1-2)Man(a1-3)]Man(b1-4)GlcNAc(b1-4)GlcNAc
# Method in brief: as §1
# Man(a1-6)Man = biological target: Man(a1-6)Man
# Method in brief: as §1
# Neu5Ac(a2-3)Gal(b1-4)Glc = biological target: Neu5Ac(a2-3)Gal(b1-4)Glc
# Method in brief: as §1
# [33] = biological target: Neu5Ac(a2-3)Gal(b1-4)[Fuc(a1-3)]GlcNAc6S
# Method in brief: as §1
# [34] = biological target: Neu5Ac(a2-6)Gal(b1-3)GlcNAc(b1-3)[Gal(b1-4)GlcNAc(b1-6)]Gal(b1-4)Glc
# Method in brief: as §1
# [35] = biological target: Neu5Ac(a2-6)Gal(b1-4)GlcNAc(b1-3)Gal(b1-4)GlcNAc(b1-3)Gal(b1-4)GlcNAc(b1-2)Man(a1-3)[Neu5Ac(a2-6)Gal(b1-4)GlcNAc(b1-3)Gal(b1-4)GlcNAc(b1-3)Gal(b1-4)GlcNAc(b1-2)Man(a1-6)]GalNAc
# Method in brief: as §1
# [36] = biological target: Neu5Ac(a2-8)Neu5Ac(a2-3)Gal(b1-4)Glc
# Method in brief: as §1
# [37] = biological target: Neu5Ac(a2-8)Neu5Gc(a2-3)Gal(b1-4)GlcNAc
# Method in brief: as §1
# [38] = biological target: Neu5Ac9Ac(a2-3)Gal(b1-4)GlcNAc
# Method in brief: as §1
# [39] = biological target: Neu5Gc(a2-3)Gal(b1-4)GlcNAc
# Method in brief: as §1
binder,measurement,setting,value
B1,glycan array binding signal (z-score),Fuc(a1-2)Gal,-0.051
same,glycan array binding signal (z-score),[1],0.182
same,glycan array binding signal (z-score),[2],-0.271
same,glycan array binding signal (z-score),[3],-0.035
same,glycan array binding signal (z-score),Fuc(a1-2)Gal6S(b1-4)Glc,-0.028
same,glycan array binding signal (z-score),[4],2.04
same,glycan array binding signal (z-score),[5],-0.349
same,glycan array binding signal (z-score),[6],-0.146
same,glycan array binding signal (z-score),[7],-0.405
same,glycan array binding signal (z-score),Gal(a1-3)Gal(b1-3)GlcNAc,9.57
same,glycan array binding signal (z-score),[8],0.207
same,glycan array binding signal (z-score),[9],-0.182
same,glycan array binding signal (z-score),[10],-0.274
same,glycan array binding signal (z-score),[11],-0.16
same,glycan array binding signal (z-score),[12],3.24
same,glycan array binding signal (z-score),[13],1.03
same,glycan array binding signal (z-score),[14],3.72
same,glycan array binding signal (z-score),[15],2.51
same,glycan array binding signal (z-score),[16],-0.205
same,glycan array binding signal (z-score),[17],-0.324
same,glycan array binding signal (z-score),[18],-0.363
same,glycan array binding signal (z-score),[19],-0.346
same,glycan array binding signal (z-score),[20],3.44
same,glycan array binding signal (z-score),[21],2.69
same,glycan array binding signal (z-score),[22],0.042
same,glycan array binding signal (z-score),[23],-0.237
same,glycan array binding signal (z-score),Gal3S(b1-4)Glc,2.57
same,glycan array binding signal (z-score),GalNAc(b1-4)GlcNAc6S,-0.204
same,glycan array binding signal (z-score),[24],-0.157
same,glycan array binding signal (z-score),[25],-0.231
same,glycan array binding signal (z-score),[26],-0.271
same,glycan array binding signal (z-score),[27],2.7
same,glycan array binding signal (z-score),[28],0.086
same,glycan array binding signal (z-score),[29],-0.32
same,glycan array binding signal (z-score),Kdn(a2-3)Gal(b1-4)Glc,-0.287
same,glycan array binding signal (z-score),[30],-0.589
same,glycan array binding signal (z-score),[31],-0.638
same,glycan array binding signal (z-score),[32],-0.201
same,glycan array binding signal (z-score),Man(a1-6)Man,7.42
same,glycan array binding signal (z-score),Neu5Ac(a2-3)Gal(b1-4)Glc,0.009
same,glycan array binding signal (z-score),[33],-0.438
same,glycan array binding signal (z-score),[34],-0.236
same,glycan array binding signal (z-score),[35],2.19
same,glycan array binding signal (z-score),[36],0.02
same,glycan array binding signal (z-score),[37],-0.539
same,glycan array binding signal (z-score),[38],-0.425
same,glycan array binding signal (z-score),[39],-0.219
